# How the values were obtained:
# [1] = biological target: T1, Serine/threonine-protein kinase D2 (Homo sapiens) (UniProt Q9BZL6); details: at 1 µM;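 also: mean value of PRKD2 inhibition, from the GSK PKIS screening panel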
# T1 sequence (whole entry): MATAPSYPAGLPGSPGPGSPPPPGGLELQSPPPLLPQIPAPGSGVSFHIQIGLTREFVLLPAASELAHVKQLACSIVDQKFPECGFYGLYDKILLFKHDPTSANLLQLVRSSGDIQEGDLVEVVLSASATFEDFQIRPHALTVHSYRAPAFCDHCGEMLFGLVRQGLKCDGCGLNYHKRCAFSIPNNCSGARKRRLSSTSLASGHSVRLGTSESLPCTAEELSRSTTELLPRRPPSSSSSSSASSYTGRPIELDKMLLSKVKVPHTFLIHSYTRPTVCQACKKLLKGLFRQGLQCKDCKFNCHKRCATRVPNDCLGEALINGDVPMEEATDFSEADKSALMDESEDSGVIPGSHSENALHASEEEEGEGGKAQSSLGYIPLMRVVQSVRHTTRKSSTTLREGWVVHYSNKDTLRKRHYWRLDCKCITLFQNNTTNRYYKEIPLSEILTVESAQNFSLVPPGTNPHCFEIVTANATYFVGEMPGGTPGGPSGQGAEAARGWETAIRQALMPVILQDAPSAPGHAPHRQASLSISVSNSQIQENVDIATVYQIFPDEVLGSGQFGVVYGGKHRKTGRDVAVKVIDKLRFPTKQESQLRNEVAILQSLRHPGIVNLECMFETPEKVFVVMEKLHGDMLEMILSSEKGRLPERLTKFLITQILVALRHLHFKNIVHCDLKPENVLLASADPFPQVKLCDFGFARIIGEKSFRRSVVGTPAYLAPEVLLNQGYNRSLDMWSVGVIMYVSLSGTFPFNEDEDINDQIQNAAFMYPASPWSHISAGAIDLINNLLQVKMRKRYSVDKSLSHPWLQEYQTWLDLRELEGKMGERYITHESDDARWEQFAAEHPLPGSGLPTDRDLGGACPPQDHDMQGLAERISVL
# [2] = biological target: T2, Serine/threonine-protein kinase D3 (Homo sapiens) (UniProt O94806); details: at 0.1 µM
# T2 sequence (whole entry): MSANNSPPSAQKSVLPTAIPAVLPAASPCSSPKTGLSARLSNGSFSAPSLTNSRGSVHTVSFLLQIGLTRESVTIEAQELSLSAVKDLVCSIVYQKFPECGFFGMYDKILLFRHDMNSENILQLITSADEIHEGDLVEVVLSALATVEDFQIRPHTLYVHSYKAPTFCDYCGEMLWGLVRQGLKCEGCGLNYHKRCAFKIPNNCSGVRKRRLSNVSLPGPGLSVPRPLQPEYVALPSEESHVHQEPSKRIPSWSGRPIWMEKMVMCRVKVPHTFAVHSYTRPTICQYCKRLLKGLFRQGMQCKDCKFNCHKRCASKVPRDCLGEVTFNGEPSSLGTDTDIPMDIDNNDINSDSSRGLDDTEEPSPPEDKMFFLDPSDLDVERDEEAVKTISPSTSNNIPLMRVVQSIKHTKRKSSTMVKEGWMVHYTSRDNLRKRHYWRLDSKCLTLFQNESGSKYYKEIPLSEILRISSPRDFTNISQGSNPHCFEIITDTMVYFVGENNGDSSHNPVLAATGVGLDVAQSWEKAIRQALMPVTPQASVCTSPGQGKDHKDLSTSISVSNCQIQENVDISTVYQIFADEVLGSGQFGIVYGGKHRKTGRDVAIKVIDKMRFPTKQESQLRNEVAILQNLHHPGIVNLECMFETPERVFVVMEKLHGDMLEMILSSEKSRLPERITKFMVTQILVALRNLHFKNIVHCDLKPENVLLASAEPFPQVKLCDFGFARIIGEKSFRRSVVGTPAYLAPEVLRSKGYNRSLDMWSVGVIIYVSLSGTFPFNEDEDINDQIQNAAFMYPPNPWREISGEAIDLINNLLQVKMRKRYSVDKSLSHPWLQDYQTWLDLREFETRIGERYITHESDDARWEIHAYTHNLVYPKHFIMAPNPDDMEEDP
# [3] = biological target: T2, Serine/threonine-protein kinase D3 (Homo sapiens); details: at 1 µM
# [4] = biological target: T3, cGMP-dependent protein kinase 1 (Homo sapiens) (UniProt Q13976); details: at 0.1 µM
# T3 sequence (whole entry): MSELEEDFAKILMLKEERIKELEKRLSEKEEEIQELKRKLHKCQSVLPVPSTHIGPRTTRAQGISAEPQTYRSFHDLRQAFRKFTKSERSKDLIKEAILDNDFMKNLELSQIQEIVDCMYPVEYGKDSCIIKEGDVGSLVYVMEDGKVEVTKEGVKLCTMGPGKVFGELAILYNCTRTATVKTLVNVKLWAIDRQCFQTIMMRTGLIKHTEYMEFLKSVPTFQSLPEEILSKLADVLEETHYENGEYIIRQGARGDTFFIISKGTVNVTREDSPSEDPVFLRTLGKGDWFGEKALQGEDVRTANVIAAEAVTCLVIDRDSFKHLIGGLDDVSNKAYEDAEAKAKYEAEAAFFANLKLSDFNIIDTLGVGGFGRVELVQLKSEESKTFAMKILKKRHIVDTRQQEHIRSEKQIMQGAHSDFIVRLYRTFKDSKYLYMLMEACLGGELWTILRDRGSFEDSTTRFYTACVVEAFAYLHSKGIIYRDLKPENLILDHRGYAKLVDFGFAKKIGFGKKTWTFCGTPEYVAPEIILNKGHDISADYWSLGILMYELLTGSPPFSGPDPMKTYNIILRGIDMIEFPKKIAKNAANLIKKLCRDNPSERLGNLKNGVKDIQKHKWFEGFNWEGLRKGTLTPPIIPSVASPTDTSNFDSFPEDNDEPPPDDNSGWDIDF
# [5] = biological target: T3, cGMP-dependent protein kinase 1 (Homo sapiens); details: at 1 µM
# [6] = biological target: T4, cGMP-dependent protein kinase 2 (Homo sapiens) (UniProt Q13237); details: at 0.1 µM
# T4 sequence (whole entry): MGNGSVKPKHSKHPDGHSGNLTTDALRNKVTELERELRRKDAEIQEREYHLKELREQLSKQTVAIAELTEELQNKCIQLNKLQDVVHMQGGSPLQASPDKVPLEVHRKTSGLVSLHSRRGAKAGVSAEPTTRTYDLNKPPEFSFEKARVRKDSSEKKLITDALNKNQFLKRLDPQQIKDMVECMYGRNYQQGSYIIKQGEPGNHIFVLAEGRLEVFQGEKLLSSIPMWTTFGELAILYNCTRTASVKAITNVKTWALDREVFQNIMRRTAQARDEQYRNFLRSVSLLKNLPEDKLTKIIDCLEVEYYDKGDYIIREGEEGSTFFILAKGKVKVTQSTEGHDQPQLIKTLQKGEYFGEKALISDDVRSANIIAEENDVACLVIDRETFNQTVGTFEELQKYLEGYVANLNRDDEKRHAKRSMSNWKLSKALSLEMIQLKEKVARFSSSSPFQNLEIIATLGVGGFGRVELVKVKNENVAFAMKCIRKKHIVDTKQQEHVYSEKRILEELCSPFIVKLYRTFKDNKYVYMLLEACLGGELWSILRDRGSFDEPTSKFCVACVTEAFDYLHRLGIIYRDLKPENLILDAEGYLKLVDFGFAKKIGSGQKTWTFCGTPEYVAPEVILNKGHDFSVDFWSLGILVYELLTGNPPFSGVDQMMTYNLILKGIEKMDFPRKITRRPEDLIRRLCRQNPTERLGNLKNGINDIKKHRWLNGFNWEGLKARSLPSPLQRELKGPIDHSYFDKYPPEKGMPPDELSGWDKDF
# [7] = biological target: T4, cGMP-dependent protein kinase 2 (Homo sapiens); details: at 1 µM
# [8] = biological target: T5, cAMP-dependent protein kinase catalytic subunit PRKX (Homo sapiens) (UniProt P51817); details: at 0.1 µM
# T5 sequence (whole entry): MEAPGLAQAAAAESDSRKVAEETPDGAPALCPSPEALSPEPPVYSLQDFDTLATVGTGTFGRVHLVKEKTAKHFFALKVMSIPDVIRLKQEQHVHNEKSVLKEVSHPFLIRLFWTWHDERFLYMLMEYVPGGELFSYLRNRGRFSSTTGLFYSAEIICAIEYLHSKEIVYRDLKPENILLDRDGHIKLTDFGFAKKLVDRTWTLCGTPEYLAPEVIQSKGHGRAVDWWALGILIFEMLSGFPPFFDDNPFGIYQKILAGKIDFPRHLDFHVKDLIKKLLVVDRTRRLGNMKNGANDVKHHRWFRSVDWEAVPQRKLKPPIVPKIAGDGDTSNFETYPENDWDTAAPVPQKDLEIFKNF
# [9] = biological target: T5, cAMP-dependent protein kinase catalytic subunit PRKX (Homo sapiens); details: at 1 µM
# [10] = biological target: Rho-associated protein kinase 1 (Homo sapiens) (UniProt Q13464); details: at 0.1 µM
# Sequence of Rho-associated protein kinase 1 (Homo sapiens) (Q13464 2-1354 limits assumed): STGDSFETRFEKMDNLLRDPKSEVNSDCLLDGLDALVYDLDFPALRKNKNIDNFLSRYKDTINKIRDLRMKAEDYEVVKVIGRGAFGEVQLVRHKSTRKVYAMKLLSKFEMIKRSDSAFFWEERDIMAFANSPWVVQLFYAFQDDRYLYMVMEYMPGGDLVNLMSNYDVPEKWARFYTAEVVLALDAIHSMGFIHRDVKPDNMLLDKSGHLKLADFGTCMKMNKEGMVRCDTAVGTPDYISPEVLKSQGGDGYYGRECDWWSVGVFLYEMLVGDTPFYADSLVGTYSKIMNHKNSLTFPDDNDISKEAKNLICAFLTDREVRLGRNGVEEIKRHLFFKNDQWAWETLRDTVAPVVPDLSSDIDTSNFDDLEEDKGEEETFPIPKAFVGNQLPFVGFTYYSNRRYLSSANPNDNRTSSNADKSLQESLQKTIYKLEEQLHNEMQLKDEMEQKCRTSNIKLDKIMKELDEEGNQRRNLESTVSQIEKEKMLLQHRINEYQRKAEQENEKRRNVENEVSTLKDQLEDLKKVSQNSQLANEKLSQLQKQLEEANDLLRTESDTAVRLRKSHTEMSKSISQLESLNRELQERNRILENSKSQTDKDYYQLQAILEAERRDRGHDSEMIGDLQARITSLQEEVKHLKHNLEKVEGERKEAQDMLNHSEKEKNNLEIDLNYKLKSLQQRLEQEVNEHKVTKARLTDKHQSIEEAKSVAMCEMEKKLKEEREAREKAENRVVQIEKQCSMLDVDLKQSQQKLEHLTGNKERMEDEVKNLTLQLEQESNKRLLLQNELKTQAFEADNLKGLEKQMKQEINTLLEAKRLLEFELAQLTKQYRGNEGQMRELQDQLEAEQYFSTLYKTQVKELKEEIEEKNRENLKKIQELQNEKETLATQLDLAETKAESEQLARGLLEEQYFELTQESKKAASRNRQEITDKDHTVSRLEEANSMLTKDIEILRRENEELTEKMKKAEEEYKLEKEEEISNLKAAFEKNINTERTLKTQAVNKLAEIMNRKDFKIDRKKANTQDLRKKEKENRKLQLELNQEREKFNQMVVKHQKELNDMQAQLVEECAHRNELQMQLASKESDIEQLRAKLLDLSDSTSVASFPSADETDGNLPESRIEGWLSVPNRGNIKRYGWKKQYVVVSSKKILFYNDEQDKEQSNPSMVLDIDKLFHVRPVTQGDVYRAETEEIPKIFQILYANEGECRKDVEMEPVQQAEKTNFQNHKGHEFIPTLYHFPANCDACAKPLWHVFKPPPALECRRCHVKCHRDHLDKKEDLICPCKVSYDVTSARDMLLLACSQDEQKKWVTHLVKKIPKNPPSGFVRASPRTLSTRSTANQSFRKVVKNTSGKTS
# [11] = biological target: Rho-associated protein kinase 1 (Homo sapiens) (UniProt Q13464); details: at 1 µM
# [12] = biological target: Rho-associated protein kinase 2 (Homo sapiens) (UniProt O75116); details: at 0.1 µM
# Sequence of Rho-associated protein kinase 2 (Homo sapiens) (O75116 whole entry, looked up): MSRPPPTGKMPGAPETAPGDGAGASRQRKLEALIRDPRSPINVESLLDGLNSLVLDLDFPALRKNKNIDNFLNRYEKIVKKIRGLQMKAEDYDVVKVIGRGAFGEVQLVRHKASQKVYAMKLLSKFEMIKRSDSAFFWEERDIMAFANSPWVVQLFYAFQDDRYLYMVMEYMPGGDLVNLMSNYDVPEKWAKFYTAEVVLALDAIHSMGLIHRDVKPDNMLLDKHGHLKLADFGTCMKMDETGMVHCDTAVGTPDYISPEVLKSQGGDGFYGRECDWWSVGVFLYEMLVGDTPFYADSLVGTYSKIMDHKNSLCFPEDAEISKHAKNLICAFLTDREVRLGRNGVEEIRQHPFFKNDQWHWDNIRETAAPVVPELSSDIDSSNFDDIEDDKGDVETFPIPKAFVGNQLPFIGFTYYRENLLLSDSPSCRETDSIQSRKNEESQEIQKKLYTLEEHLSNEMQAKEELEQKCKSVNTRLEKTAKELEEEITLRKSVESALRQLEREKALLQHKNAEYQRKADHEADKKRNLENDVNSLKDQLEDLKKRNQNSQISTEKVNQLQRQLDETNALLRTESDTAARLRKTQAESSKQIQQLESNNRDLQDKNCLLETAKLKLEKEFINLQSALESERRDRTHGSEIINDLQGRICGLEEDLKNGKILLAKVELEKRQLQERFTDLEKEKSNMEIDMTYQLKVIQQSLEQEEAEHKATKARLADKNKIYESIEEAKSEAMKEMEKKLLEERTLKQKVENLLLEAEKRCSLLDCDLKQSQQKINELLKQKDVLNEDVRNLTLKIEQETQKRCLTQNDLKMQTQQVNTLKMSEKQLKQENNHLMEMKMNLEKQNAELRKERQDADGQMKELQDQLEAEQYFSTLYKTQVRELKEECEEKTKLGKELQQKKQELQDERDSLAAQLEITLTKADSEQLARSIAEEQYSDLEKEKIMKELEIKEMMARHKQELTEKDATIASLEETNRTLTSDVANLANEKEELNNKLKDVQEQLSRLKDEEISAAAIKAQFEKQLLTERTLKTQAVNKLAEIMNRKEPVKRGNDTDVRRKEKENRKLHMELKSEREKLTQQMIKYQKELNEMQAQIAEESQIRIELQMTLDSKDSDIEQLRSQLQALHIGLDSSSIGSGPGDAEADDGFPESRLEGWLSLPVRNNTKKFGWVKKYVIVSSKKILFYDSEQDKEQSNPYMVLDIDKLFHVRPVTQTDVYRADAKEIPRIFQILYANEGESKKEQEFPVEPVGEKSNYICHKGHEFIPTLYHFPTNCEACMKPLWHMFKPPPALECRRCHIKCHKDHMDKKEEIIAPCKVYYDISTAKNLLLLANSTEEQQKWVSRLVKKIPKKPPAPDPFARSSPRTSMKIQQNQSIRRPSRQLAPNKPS
# [13] = biological target: Rho-associated protein kinase 2 (Homo sapiens) (UniProt O75116); details: at 1 µM
# [14] = biological target: Ribosomal protein S6 kinase alpha-1 (Homo sapiens) (UniProt Q15418); details: at 0.1 µM
# Sequence of Ribosomal protein S6 kinase alpha-1 (Homo sapiens) (Q15418 whole entry): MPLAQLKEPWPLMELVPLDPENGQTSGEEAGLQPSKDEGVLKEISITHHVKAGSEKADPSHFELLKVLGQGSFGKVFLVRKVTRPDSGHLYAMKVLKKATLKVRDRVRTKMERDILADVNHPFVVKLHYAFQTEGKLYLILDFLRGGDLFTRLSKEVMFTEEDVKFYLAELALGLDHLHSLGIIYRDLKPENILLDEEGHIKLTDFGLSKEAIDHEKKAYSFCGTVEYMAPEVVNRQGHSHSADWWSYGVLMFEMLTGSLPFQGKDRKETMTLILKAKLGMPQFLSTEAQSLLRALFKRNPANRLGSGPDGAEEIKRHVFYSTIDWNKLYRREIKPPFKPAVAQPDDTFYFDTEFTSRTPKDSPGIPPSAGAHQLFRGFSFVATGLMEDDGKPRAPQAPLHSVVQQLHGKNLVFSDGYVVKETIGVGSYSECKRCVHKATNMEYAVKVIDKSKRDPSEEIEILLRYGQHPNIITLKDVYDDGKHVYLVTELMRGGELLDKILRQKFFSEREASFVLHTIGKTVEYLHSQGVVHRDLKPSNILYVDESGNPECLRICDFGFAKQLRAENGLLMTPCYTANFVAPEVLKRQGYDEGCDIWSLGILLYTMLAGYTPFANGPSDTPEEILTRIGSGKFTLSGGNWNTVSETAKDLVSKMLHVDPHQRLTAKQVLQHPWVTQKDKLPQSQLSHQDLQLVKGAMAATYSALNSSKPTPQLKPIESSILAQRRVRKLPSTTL
# [15] = biological target: Ribosomal protein S6 kinase alpha-1 (Homo sapiens) (UniProt Q15418); details: at 1 µM
# [16] = biological target: Ribosomal protein S6 kinase alpha-3 (Homo sapiens) (UniProt P51812); details: at 0.1 µM
# [17] = biological target: Ribosomal protein S6 kinase alpha-3 (Homo sapiens) (UniProt P51812); details: at 1 µM
# [18] = biological target: Ribosomal protein S6 kinase alpha-2 (Homo sapiens) (UniProt Q15349); details: at 0.1 µM
# Sequence of Ribosomal protein S6 kinase alpha-2 (Homo sapiens) (Q15349 whole entry): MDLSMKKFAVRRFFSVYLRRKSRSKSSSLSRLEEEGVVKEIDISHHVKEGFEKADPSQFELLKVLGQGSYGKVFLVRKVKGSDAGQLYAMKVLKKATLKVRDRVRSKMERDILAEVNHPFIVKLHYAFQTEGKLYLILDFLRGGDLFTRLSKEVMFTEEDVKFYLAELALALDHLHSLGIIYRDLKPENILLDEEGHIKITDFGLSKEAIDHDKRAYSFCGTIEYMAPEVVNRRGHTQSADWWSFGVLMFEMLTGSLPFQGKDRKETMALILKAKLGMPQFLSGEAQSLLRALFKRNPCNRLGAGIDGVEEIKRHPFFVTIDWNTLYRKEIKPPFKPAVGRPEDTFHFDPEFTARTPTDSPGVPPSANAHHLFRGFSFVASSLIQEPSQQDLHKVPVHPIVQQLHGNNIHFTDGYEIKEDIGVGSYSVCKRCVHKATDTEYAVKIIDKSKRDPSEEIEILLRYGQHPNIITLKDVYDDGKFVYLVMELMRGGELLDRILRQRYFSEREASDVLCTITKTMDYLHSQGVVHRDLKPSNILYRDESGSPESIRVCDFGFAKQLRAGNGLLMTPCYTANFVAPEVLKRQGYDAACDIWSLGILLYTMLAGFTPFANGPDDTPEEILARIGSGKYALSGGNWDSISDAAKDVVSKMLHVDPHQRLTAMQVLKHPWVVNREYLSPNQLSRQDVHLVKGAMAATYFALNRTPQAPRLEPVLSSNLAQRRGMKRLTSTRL
# [19] = biological target: Ribosomal protein S6 kinase alpha-2 (Homo sapiens) (UniProt Q15349); details: at 1 µM
# [20] = biological target: Ribosomal protein S6 kinase alpha-6 (Homo sapiens) (UniProt Q9UK32); details: at 0.1 µM;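 also: reported value is the mean inhibition of RSK4, from the GSK PKIS kinase inhibitor screen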
# Sequence of Ribosomal protein S6 kinase alpha-6 (Homo sapiens) (Q9UK32 whole entry): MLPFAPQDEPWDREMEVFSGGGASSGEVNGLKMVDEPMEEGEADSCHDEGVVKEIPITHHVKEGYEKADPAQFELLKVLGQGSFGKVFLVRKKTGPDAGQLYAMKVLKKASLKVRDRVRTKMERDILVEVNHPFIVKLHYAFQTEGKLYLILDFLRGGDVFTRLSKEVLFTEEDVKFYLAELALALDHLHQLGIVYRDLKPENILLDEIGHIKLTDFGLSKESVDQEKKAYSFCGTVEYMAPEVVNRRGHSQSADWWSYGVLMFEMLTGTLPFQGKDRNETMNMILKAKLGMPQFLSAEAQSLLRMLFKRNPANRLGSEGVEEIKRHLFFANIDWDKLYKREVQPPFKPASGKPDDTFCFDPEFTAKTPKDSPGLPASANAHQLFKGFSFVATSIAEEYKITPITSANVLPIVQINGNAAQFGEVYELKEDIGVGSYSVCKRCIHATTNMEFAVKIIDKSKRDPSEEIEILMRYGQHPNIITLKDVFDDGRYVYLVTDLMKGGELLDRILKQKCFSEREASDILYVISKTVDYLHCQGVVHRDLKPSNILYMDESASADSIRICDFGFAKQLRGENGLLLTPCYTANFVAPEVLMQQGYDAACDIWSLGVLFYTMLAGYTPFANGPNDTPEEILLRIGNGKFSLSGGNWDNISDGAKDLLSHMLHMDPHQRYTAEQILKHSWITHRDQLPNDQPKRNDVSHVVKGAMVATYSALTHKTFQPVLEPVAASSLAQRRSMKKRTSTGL
Compound,inhibition [1],inhibition [2],inhibition [3],inhibition [4],inhibition [5],inhibition [6],inhibition [7],inhibition [8],inhibition [9],inhibition [10],inhibition [11],inhibition [12],inhibition [13],inhibition [14],inhibition [15],inhibition [16],inhibition [17],inhibition [18],inhibition [19],inhibition [20]
COC(=O)c1ccc2c(c1)C(=Cc1cc(Br)c(O)c(Br)c1)C(=O)N2,3.79%,4.47%,5.87%,2.45%,5.8%,1.59%,6.29%,1.47%,1.86%,2.01%,1.74%,1.52%,3.89%,1.5%,6.51%,1.97%,4.23%,3.99%,6.79%,2.52%
O=C(Nc1ccc(Oc2ccc3[nH]c(NC(=O)c4ccco4)nc3c2)cc1)Nc1cc(C(F)(F)F)ccc1F,-1.48%,-3.15%,-1.16%,1.18%,4.28%,1.74%,4.38%,4%,4.61%,3.36%,26.5%,4.21%,31.3%,1.39%,10.2%,1.5%,6.22%,5.27%,35.7%,0.96%
CN(c1ccc(NC(=O)Nc2ccc(OC(F)(F)F)cc2)cc1)c1ccnc(Nc2cccc(S(N)(=O)=O)c2)n1,3.78%,3.1%,3.42%,-0.15%,0.56%,0.76%,-0.82%,0.6%,0%,-0.35%,1.61%,-0.23%,3.48%,0.06%,0.25%,-0.29%,-0.29%,1.62%,2.2%,-0.26%
NS(=O)(=O)c1ccc(-c2cc3ccncc3cc2OCc2ccccc2)cc1,4.54%,2.31%,2.51%,0.96%,4.78%,1.8%,3.35%,0.85%,1.52%,0.19%,4.04%,2.48%,6.37%,1.11%,3.06%,-0.24%,0.92%,0.22%,2.19%,-0.43%
CCn1c(-c2nonc2N)nc2c(C#CC(C)(C)O)nc(OCCNC)cc21,7.32%,4.82%,9.81%,9.59%,44.8%,39.3%,70.9%,21.5%,65.9%,3.08%,4.86%,3.51%,5.7%,0.22%,4.86%,1.84%,5.57%,3.02%,7.49%,0.98%
FC(F)(F)c1ccc(-c2nn3ncccc3c2-c2ccnc(Nc3ccc4c(c3)OCCO4)n2)cc1,3.07%,-0.32%,-0.07%,3.5%,5.3%,3.41%,4.83%,5.94%,8.53%,1.44%,2.51%,4.66%,8.18%,1.49%,3.18%,2.19%,5.4%,-0.87%,0.6%,-0.08%
Oc1cccc(-c2nc(-c3ccccc3)[nH]c2-c2ccncc2)c1,7.13%,2.71%,4.25%,2.56%,5.69%,1.58%,6.36%,2.36%,2.93%,0.52%,1.51%,3.56%,6.34%,2.58%,3.62%,1.36%,2.76%,1.27%,3.22%,2.27%

# From ChEMBL document CHEMBL1961873, “Compounds: GSK PKIS; Assays: Nanosyn kinase panel” (2012)
